Source: PubChem BioAssay (NCI)
Compounds without any hit were thinned out: in the full panel of roughly 83,000, 20% have a hit.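 Assay: single dose, 48 h. Readout: percent growth (0 = no net growth; negative = cell death). Active: <10.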 Unmarked numbers belong to inactive results. The source made the active and inactive calls.

Legend:
Experiment in all cases: NCI-60 one-dose screen, 48 h (100 = growth as untreated, 0 = no growth, -100 = all killed)
Details in all cases: 10 µM unless noted
SK-MEL-2 melanoma = test system: SK-MEL-2 melanoma
EKVX NSCLC = test system: EKVX NSCLC
SN12C renal = test system: SN12C renal
UO-31 renal = test system: UO-31 renal
TK-10 renal = test system: TK-10 renal
ACHN renal = test system: ACHN renal
CAKI-1 renal = test system: CAKI-1 renal
A498 renal = test system: A498 renal
CCRF-CEM leukemia = test system: CCRF-CEM leukemia
MOLT-4 leukemia = test system: MOLT-4 leukemia
RPMI-8226 leukemia = test system: RPMI-8226 leukemia
OVCAR-8 ovarian = test system: OVCAR-8 ovarian
OVCAR-5 ovarian = test system: OVCAR-5 ovarian
OVCAR-4 ovarian = test system: OVCAR-4 ovarian
SK-OV-3 ovarian = test system: SK-OV-3 ovarian
IGROV1 ovarian = test system: IGROV1 ovarian
OVCAR-3 ovarian = test system: OVCAR-3 ovarian
NCI/ADR-RES ovarian = test system: NCI/ADR-RES ovarian
SR leukemia = test system: SR leukemia
HS 578T breast = test system: HS 578T breast

SMILES | growth (SK-MEL-2 melanoma) | growth (EKVX NSCLC) | growth (SN12C renal) | growth (UO-31 renal) | growth (TK-10 renal) | growth (ACHN renal) | growth (CAKI-1 renal) | growth (A498 renal) | growth (CCRF-CEM leukemia) | growth (MOLT-4 leukemia) | growth (RPMI-8226 leukemia) | growth (OVCAR-8 ovarian) | growth (OVCAR-5 ovarian) | growth (OVCAR-4 ovarian) | growth (SK-OV-3 ovarian) | growth (IGROV1 ovarian) | growth (OVCAR-3 ovarian) | growth (NCI/ADR-RES ovarian) | growth (SR leukemia) | growth (HS 578T breast)
N#Cc1c(-c2ccc(Br)cc2)nc2n[nH]c(-c3ccc(Br)cc3)c2c1-c1ccc(C(F)(F)F)cc1 | -37.7% (active) | 5.95% (active) | 19.2% | 11.9% | 70% | 13.1% | 2.69% (active) | 92.3% | 13.9% | 4.06% (active) | 0.725% (active) | 40.4% | 47.7% | 11.8% | 21.8% | 6.15% (active) | 10.7% | 23.7% | – | –
COc1cc2c3c(n(CCCN4CCC[C@@H]4CO)c(=O)c2cc1OC)-c1cc2c(cc1C3=O)OCO2 | 120% | -70.6% (active) | -91.7% (active) | -92.5% (active) | 91.4% | -100% (active) | -94.6% (active) | 93.8% | 6.04% (active) | 5.36% (active) | -28.4% (active) | – | -98.7% (active) | -82.2% (active) | 27.1% | -88.9% (active) | -94.4% (active) | -67.4% (active) | -25.5% (active) | -6.35% (active)
OCNc1ccc(-n2cnc3cc(-c4ccc(O)cc4)ccc32)cc1C(F)(F)F | 21.7% | 34.7% | 19.7% | 13.1% | 46.6% | 12.2% | 33.5% | 74.9% | 31.9% | 15% | 24.1% | – | 34.4% | – | 54.7% | 44% | 15.9% | 17.2% | 25.3% | 11.2%
CC(=O)Nc1ccc(-c2nc3cc(-c4ccc(O)cc4)ccc3n2C)cc1 | 84.1% | 56.3% | 40.1% | 30.8% | 79% | 50.3% | 34.6% | 72.4% | 43.8% | 13.9% | 41.3% | 54.8% | 74.2% | 54.5% | 94.5% | 34.8% | 49% | 55.3% | – | 66.1%
CC(=O)Oc1ccc(/C=C/C(=O)N[C@@H](Cc2ccccc2)C(O)C(=O)NCc2ccccc2)cc1OC(C)=O (some centres not stated) | 110% | 90.6% | 90.8% | 38.8% | 76.9% | 85.5% | 71.3% | 115% | 44.9% | 55.5% | 69.8% | 75.9% | 113% | 77.3% | 91.5% | 62.5% | 84.7% | 104% | – | 84.8%
COc1cc2oc(-c3cccc(C(=O)Nc4ccc(Cl)cc4)c3)cc(=O)c2c(OCCNC(=O)[C@H](CO)NC(=O)OC(C)(C)C)c1OC | -1.01% (active) | 24.1% | 16.4% | 23.6% | 42.6% | 13.5% | 19.1% | 71.9% | 8.05% (active) | – | -39.9% (active) | 18.3% | 32% | 36.4% | 93.3% | 25.3% | 17.2% | 64.8% | 2.89% (active) | 26.5%
NC(=S)Nc1cccc(NC(N)=S)c1 | 112% | 101% | 81.9% | 70% | 107% | 96.3% | 79.7% | 101% | 96.4% | 89.7% | 109% | – | 104% | 94.6% | 126% | 97.5% | 88.5% | 97.6% | – | 105%
COc1ccc(-c2c(Nn3cnnn3)no[n+]2[O-])cc1 | 82.5% | 53.7% | 33.3% | 20.8% | 62.5% | 34.1% | 25.7% | 63.9% | 40.6% | – | 42% | 46.4% | 85.6% | 53.4% | 91.1% | 19.8% | 46.5% | 54.9% | 38.7% | 50%
O=C(/C=C/Nc1ccc2oc(=O)ccc2c1)c1cc2cc(Br)ccc2oc1=O | 107% | 105% | 102% | 81.4% | 124% | 107% | 92.5% | 144% | 120% | 115% | 103% | 104% | – | 102% | 99.8% | 105% | 122% | 109% | – | 92.6%
O=C(O)c1ccc(-c2ccc(/C=N/NC(=O)c3[nH]c4ccc(Br)cc4c3-c3ccccc3)s2)cc1 | -43% (active) | 13.3% | 11.5% | 24.7% | 22.8% | 14.2% | 20% | 40% | 7.68% (active) | 10.7% | 12.1% | 20.2% | 35.5% | 22.5% | 16.8% | 14.7% | 2.13% (active) | 19.9% | – | –
O=c1cc(-c2ccccc2)oc2cc(OCCCC[P+](c3ccccc3)(c3ccccc3)c3ccccc3)cc(O)c12 | -94.1% (active) | -97.6% (active) | -49.5% (active) | -97.1% (active) | -81.8% (active) | -100% (active) | -97.1% (active) | -83.3% (active) | -75.9% (active) | – | -66.7% (active) | -61.1% (active) | -97.7% (active) | -69.1% (active) | -83.4% (active) | -75.7% (active) | -94% (active) | -68.3% (active) | -39.8% (active) | -35.2% (active)
CCCCSc1nc(Nc2ccc(C(C)=O)cc2)c(C#N)c(-c2ccc(OC)cc2)n1 | 114% | 65.1% | 27.9% | 14.5% | -3.09% (active) | 2.58% (active) | 34% | 59.7% | 100% | – | 91% | 27.5% | 57.9% | -45.4% (active) | 106% | 38.5% | 20.8% | 58.1% | 70.9% | 66.1%
COC(=O)C[C@](O)(CCCC(C)(C)O)C(=O)O[C@H]1C(OC)=C[C@@]23CCCN2CCc2cc4c(cc2[C@@H]13)OCO4 | -40% (active) | -4.85% (active) | -11.3% (active) | 30.6% | -12.6% (active) | 2.95% (active) | 3.41% (active) | -18.6% (active) | -5.84% (active) | – | -18.1% (active) | -34.8% (active) | -14.5% (active) | -13.9% (active) | 2% (active) | -15.7% (active) | -28.5% (active) | 96.3% | -25% (active) | -26% (active)
